# Source: the supplement of paper PMC8728848
# Shown is part of a subset that was picked to be rich in the strongest signals.
# Legend:
# Assay in all cases: glycan array binding signal (z-score within array); higher = stronger binding
# Conditions in all cases: glycan notation: IUPAC condensed, linker removed
# [1] = target: Gal(b1-4)GlcNAc(b1-2)Man(a1-6)[GlcNAc(b1-2)Man(a1-3)]Man(b1-4)GlcNAc(b1-4)GlcNAc
# How it was run: (§1)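 From the Consortium for Functional Glycomics database, 3228 arrays were curated, keeping only those whose protein sequence was available. Binding is given as a within-array Z-score averaged across arrays sharing a protein sequence and across linkers. Negative Z-scores can be read as non-binding.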
# [2] = target: Gal3S(b1-4)[Fuc(a1-3)]GlcNAc6S
# How it was run: as §1
# Gal6S(b1-4)Glc6S = target: Gal6S(b1-4)Glc6S
# How it was run: as §1
# [3] = target: GalNAc(a1-3)GalNAc(a1-3)Gal(a1-4)Gal(b1-4)GlcNAc
# How it was run: as §1
# [4] = target: GalNAc(b1-3)Gal(a1-6)Gal(b1-4)Glc
# How it was run: as §1
# Glc(a1-6)Glc(a1-6)Glc = target: Glc(a1-6)Glc(a1-6)Glc
# How it was run: as §1
# [5] = target: GlcNAc(b1-2)Gal(b1-3)GalNAc
# How it was run: as §1
# [6] = target: GlcNAc(b1-3)Gal(b1-4)GlcNAc(b1-2)Man(a1-3)[GlcNAc(b1-3)Gal(b1-4)GlcNAc(b1-2)Man(a1-6)]Man(b1-4)GlcNAc(b1-4)GlcNAc
# How it was run: as §1
# [7] = target: GlcNAc(b1-3)[GlcNAc(b1-6)]Gal(b1-4)GlcNAc
# How it was run: as §1
# [8] = target: GlcNAc(b1-3)[GlcNAc(b1-6)]GalNAc
# How it was run: as §1
# Kdn(a2-3)Gal(b1-3)GlcNAc = target: Kdn(a2-3)Gal(b1-3)GlcNAc
# How it was run: as §1
# [9] = target: Man(a1-2)Man(a1-2)Man(a1-3)[Man(a1-2)Man(a1-3)[Man(a1-2)Man(a1-6)]Man(a1-6)]Man(b1-4)GlcNAc(b1-4)GlcNAc
# How it was run: as §1
# [10] = target: Man(a1-2)Man(a1-3)[Man(a1-2)Man(a1-6)]Man(a1-6)[Man(a1-2)Man(a1-2)Man(a1-3)]Man
# How it was run: as §1
# [11] = target: Man(a1-3)[Man(a1-6)]Man(a1-6)[Man(a1-3)]Man
# How it was run: as §1
# [12] = target: Neu5Ac(a2-3)Gal(b1-3)GlcNAc(b1-3)Gal(b1-4)GlcNAc
# How it was run: as §1
# [13] = target: Neu5Ac(a2-3)Gal(b1-3)[Neu5Ac(a2-3)Gal(b1-4)]GlcNAc
# How it was run: as §1
# [14] = target: Neu5Ac(a2-3)Gal(b1-4)GlcNAc(b1-2)Man(a1-3)[Neu5Ac(a2-6)Gal(b1-4)GlcNAc(b1-2)Man(a1-6)]Man(b1-4)GlcNAc(b1-4)GlcNAc
# How it was run: as §1
# [15] = target: Neu5Ac(a2-3)Gal(b1-4)GlcNAc(b1-3)GalNAc
# How it was run: as §1
# [16] = target: Neu5Ac(a2-3)Gal(b1-4)GlcNAc(b1-6)GalNAc
# How it was run: as §1
# [17] = target: Neu5Ac(a2-6)Gal(b1-4)GlcNAc(b1-2)Man(a1-3)Man(b1-4)GlcNAc(b1-4)GlcNAc
# How it was run: as §1
# [18] = target: Neu5Ac(a2-6)Gal(b1-4)GlcNAc(b1-2)Man(a1-3)[Man(a1-6)]Man(b1-4)GlcNAc(b1-4)GlcNAc
# How it was run: as §1
# [19] = target: Neu5Ac(a2-6)Gal(b1-4)GlcNAc(b1-3)Gal(b1-4)GlcNAc(b1-6)[Gal(b1-3)]GalNAc
# How it was run: as §1
# [20] = target: Neu5Ac(a2-6)Gal(b1-4)GlcNAc(b1-3)GalNAc
# How it was run: as §1
# [21] = target: Neu5Ac(a2-8)Neu5Ac(a2-3)[GalNAc(b1-4)]Gal(b1-4)Glc
# How it was run: as §1
# [22] = target: Neu5Ac9Ac(a2-6)Gal(b1-4)GlcNAc
# How it was run: as §1
# [23] = target: Neu5Gc(a2-8)Neu5Gc(a2-3)Gal(b1-4)GlcNAc
# How it was run: as §1
# [24] = target: Neu5Gc(b2-6)Gal(b1-4)GlcNAc
# How it was run: as §1
binder,measurement,setting,value
"UEA-I (Ulex europaeus), P22972 (protein) SDDLSFKFKNFSQNGKDLSFQGDASVIETGVLQLNKVGNNLPDETGGIARYIAPIHIWNCNTGEVASFITSFSFFMETSANPKAATDGLTFFLAPPDSPLRRAGGYFGLFEDTKDNDSSYQTVAVEFDTIGSPVNFDDPGFPHIGIDVNRVKSINAERWNKRYGLNNVANVEIIYEASSKTLTASLTYPSDQTSISVTSIVDLKEILPEWVSVGFSGGTYIGRQATHEVLNWYFTSNLINTNS",glycan array binding signal (z-score),[1],-0.155
same,glycan array binding signal (z-score),[2],-0.212
same,glycan array binding signal (z-score),Gal6S(b1-4)Glc6S,-0.098
same,glycan array binding signal (z-score),[3],-0.179
same,glycan array binding signal (z-score),[4],-0.21
same,glycan array binding signal (z-score),Glc(a1-6)Glc(a1-6)Glc,-0.204
same,glycan array binding signal (z-score),[5],-0.195
same,glycan array binding signal (z-score),[6],-0.128
same,glycan array binding signal (z-score),[7],-0.266
same,glycan array binding signal (z-score),[8],-0.17
same,glycan array binding signal (z-score),Kdn(a2-3)Gal(b1-3)GlcNAc,-0.222
same,glycan array binding signal (z-score),[9],-0.378
same,glycan array binding signal (z-score),[10],-0.191
same,glycan array binding signal (z-score),[11],-0.125
same,glycan array binding signal (z-score),[12],-0.274
same,glycan array binding signal (z-score),[13],-0.122
same,glycan array binding signal (z-score),[14],-0.209
same,glycan array binding signal (z-score),[15],-0.22
same,glycan array binding signal (z-score),[16],-0.243
same,glycan array binding signal (z-score),[17],-0.227
same,glycan array binding signal (z-score),[18],-0.216
same,glycan array binding signal (z-score),[19],-0.032
same,glycan array binding signal (z-score),[20],-0.148
same,glycan array binding signal (z-score),[21],-0.259
same,glycan array binding signal (z-score),[22],-0.244
same,glycan array binding signal (z-score),[23],-0.238
same,glycan array binding signal (z-score),[24],-0.1
